Screening results from PubChem.
LRH-1 inv ag: LRH-1 (NR5A2) inverse agonists, primary screen, cell-based, luminescence, HEK293T, StAR-luciferase reporter; Nuclear receptor subfamily 5 group A member 2 (Homo sapiens), O00482; LRH-1 transfected, 24 h; inhibition, % at 3.6 µM; hit rate 0.13% among 360,000;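 active = inhibition above the mean inhibition of all tested compounds plus 3 SD, cut at about 73% in these data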;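 also: 0% = DMSO wells and 100% = reporter-only cells lacking LRH-1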
NCOA1 inh: SRC1 coactivator transcriptional activity inhibitors, primary screen, cell-based, luminescence. Nuclear receptor coactivator 1 (Homo sapiens), Q15788. HEK293 GAL4-SRC1 luciferase reporter. inhibition, % at 3.6 µM. hit rate 0.12% among 360,000. AID 588354, 2011;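 active = inhibition above the campaign mean plus 3 SD, with each screening campaign given its own cutoff, cut at about 60% in these data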;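 also: 0% = DMSO treated cells and 100% = gossypol at 36 µM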
NCOA2 inhibitor: inhibition of GAL4-SRC2 driven luciferase reporter, primary screen, SRC2 inhibitor project, cell-based, luminescence. HEK293 GAL4-SRC2 luciferase reporter. inhibition, % at 9 µM. hit rate 0.17% among 370,000;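 active = inhibition above the mean inhibition of all tested compounds plus 3 SD, set per campaign, cut at about 52% in these data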;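 also: 0% = DMSO treated cells and 100% = cells given Gossypol at 36 µM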
SRC3 inh: SRC3 coactivator transcriptional activity inhibitors, primary screen, cell-based, luminescence. AID 588352, 2011. hit rate 0.17% among 360,000. inhibition, % at 3.6 µM. HEK293 GAL4-SRC3 luciferase reporter;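 active = inhibition above a per-campaign cutoff, the mean of all compounds plus 3 SD, cut at about 60% in these data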;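 also: 0% = DMSO-treated cells and 100% = gossypol-treated cells at 36 µM; higher means less SRC3-driven luciferase light from the GAL4 reporter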
Gli-Sufu block: Gli-Sufu pathway antagonists, primary screen, luciferase luminescence, Sufu-KO-LIGHT cells, uHTS. Sufu-KO-LIGHT fibroblasts, Gli luciferase reporter luminescence. inhibition, % at 5 µM. hit rate 0.74% among 340,000. AID 588413, 2011;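 active = inhibition above about 55%, limit read from the data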;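 also: 0% = DMSO-treated cells and 100% = wells with medium but no cells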
Gli antag conf: Gli-SUFU pathway antagonists, confirmation, single concentration, luciferase luminescence, Sufu-KO-LIGHT cells. shares compounds with Gli-Sufu block. Gli luciferase reporter. inhibition, % at 5 µM. hit rate 40% among 2,500;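 active = mean inhibition at 5 µM reaching about 45%, limit read from the data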;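 also: plate controls were DMSO-treated cells for no effect and wells lacking cells for full effect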
SufuKO cytotox: cytotoxicity in Sufu-KO-LIGHT cells, confirmation, cytotoxicity control for Gli-SUFU antagonist project, cell-based, ATP luminescence, single concentration; shares compounds with Gli-Sufu block; hit rate 32% among 2,500; AID 651994, 2013; cytotoxicity, % at 5 µM;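 active = mean cytotoxicity at 5 µM above about 25%, limit read from the data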;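 also: cells exposed to compound overnight for roughly 16 to 18 hours; plate controls were DMSO wells with cells for no effect and medium without cells for full effect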
Wnt3a cs: Wnt3a reporter signal inhibition, confirmation, counter-screen for Gli-SUFU antagonist project, Wnt-LIGHT cells, luminescence, single concentration. shares compounds with Gli-Sufu block. Wnt3a-driven luciferase reporter. inhibition, % at 6.25 µM. hit rate 20% among 2,500. AID 651995, 2013;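 active = mean inhibition above about 25%, limit read from the data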
Active calls of the source: *; nt = not tested or not shown. Only some compounds are listed: those with a hit (about 0.83% of all), similar ones and a draw of the others.

SMILES | LRH-1 inv ag | NCOA1 inh | NCOA2 inhibitor | SRC3 inh | Gli-Sufu block | Gli antag conf | SufuKO cytotox | Wnt3a cs
CS(=O)(=O)c1ccc(C(=O)OCC(=O)NC(=O)C2COc3ccccc3O2)cc1[N+](=O)[O-] (stereo not drawn) | 3 | -10 | -9 | 14 | 4 | nt | nt | nt
C[C@H](CO)N1C[C@H](C)[C@@H](CN(C)S(=O)(=O)c2cn(C)cn2)Oc2ccc(NC(=O)Nc3ccccc3)cc2C1=O | -12 | -16 | 12 | -3 | 96* | 12 | 3 | -47
CN(C1CCCCC1)S(=O)(=O)c1ccc(NC(=S)NC(=O)c2cccs2)cc1 | 2 | 9 | 22 | -6 | 63* | 19 | 8 | 1
Cc1cc(C)n2c(=O)c3ccc(Cl)cc3nc2c1C#N | -7 | -2 | 19 | -15 | -7 | nt | nt | nt
COc1ccc2ccccc2c1CN(C)Cc1ccccc1 | 0 | -19 | 5 | -12 | 83* | 18 | 14 | -7
Cc1ccc(CS(=O)(=O)CCC(=O)NCc2ccccc2Cl)cc1 | -11 | 7 | 12 | 13 | 53 | 8 | 22 | -16
O=C(CCN1C(=O)/C(=C/c2ccccc2Cl)SC1=S)Nc1ccccc1C(=O)O | 4 | -22 | 8 | 4 | 7 | nt | nt | nt
COc1ccccc1NC(=O)Nc1ccc(Cc2ccncc2)cc1 | -34 | 2 | -11 | 4 | 50 | 15 | 7 | -38
CCOC(=O)NC1CCc2cc(OC)c(OC)c(OC)c2-c2ccc(SC)c(=O)cc21 (stereo not drawn) | 17 | -18 | 24 | 18 | 55* | 56* | 68* | 26*
Cc1ccc(S(=O)(=O)N(CC(=O)NCCSc2ccccn2)c2cc(C)cc(C)c2)cc1 | -8 | -21 | -1 | 8 | 51 | 25 | 6 | -8
Cc1ccc2cc(CN(CC3CCCO3)C(=S)Nc3ccccc3)c(=O)[nH]c2c1C (stereo not drawn) | 36 | -58 | 8 | -40 | 65* | 81* | 33* | 22
Cc1c(C(=O)N/N=C/c2ccc(Cl)cc2)[nH]c2ccc(Cl)cc12 | 25 | -3 | 22 | -3 | 50 | 55* | 58* | -34
CCOC(=O)c1c(NC(=O)C(=O)N/N=C/c2ccccc2O)sc2c1CCCCC2 | 11 | -16 | -10 | 16 | 70* | 75* | 17 | 20
CC1CCN(c2c(NCc3ccc(C(=O)N4CCN(C5CCCCC5)CC4)cc3)c(=O)c2=O)CC1 | -7 | -14 | -7 | 0 | 5 | nt | nt | nt
Cc1cc(N2CCN(c3nc4ccccc4s3)CC2)n2ncnc2n1 | 44 | 16 | -14 | 19 | 71* | 66* | 38* | -19
COc1ccc(OC)c(CN2CCCC(CO)C2)c1 (stereo not drawn) | -18 | -4 | 4 | -16 | 59* | 17 | -4 | 11
C[C@H](O)[C@@H]1CN2CCc3c([nH]c4c(-c5ccc6c(c5)OCO6)cccc34)[C@@H]2C[C@@H]1N(C)C(=S)NCCc1ccccc1 | nt | nt | 26 | nt | nt | nt | nt | nt
C=CCN1C(C(=O)OC)CN(Cc2cn(Cc3ccc(Cl)cc3)nn2)CCS1(=O)=O (stereo not drawn) | nt | nt | 6 | nt | nt | nt | nt | nt
CN(C)S(=O)(=O)c1ccc2oc(SCC(=O)c3c(N)n(C4CC4)c(=O)[nH]c3=O)nc2c1 | 13 | 4 | 0 | 2 | -2 | nt | nt | nt
COC(=O)C1CN(C2CCCC2)CCS(=O)(=O)N1Cc1ccccc1 (stereo not drawn) | nt | nt | -6 | nt | nt | nt | nt | nt
CCOc1ccc(N=Nc2ccc(O)c3ncccc23)cc1 | 0 | -28 | 15 | 11 | -14 | nt | nt | nt
CC(=O)CC[C@H]1CC[C@]2(CCCN(C(=O)c3ccco3)C2)O1 | nt | nt | 2 | nt | nt | nt | nt | nt
Cn1c(=O)c2cc(S(=O)(=O)N3CCN(Cc4ccccc4)CC3)ccc2n(C)c1=O | nt | nt | -15 | nt | nt | nt | nt | nt
O=C(Nc1ccc(F)cc1)Nc1c(-c2ccc(F)cc2)nc2ncccn12 | nt | nt | -25 | nt | nt | nt | nt | nt
O=[N+]([O-])c1ccc2ncnc(N3CCN(Cc4ccc5c(c4)OCO5)CC3)c2c1 | 30 | 61 | 49 | 56 | 68* | 36 | 26* | -16
SMILES | LRH-1 inv ag | NCOA1 inh | NCOA2 inhibitor | SRC3 inh | Gli-Sufu block | Gli antag conf | SufuKO cytotox | Wnt3a cs
COC(=O)C1CN(Cc2ccc(F)cc2)CCS(=O)(=O)N1Cc1cn(CCOC(C)=O)nn1 (stereo not drawn) | nt | nt | 2 | nt | nt | nt | nt | nt
CN1CCc2nc(NC(=O)COc3ccc4ccccc4c3)sc2C1 | -1 | 0 | 8 | 13 | 11 | nt | nt | nt
COC(=O)C[C@@H]1CC[C@H]2[C@@H](COc3ccc(NC(=O)c4ccc(Cl)cc4)cc3C(=O)N2C)O1 | nt | nt | -8 | nt | nt | nt | nt | nt
COc1ccc(OC)c(CN2CCCCCC2)c1 | -10 | 3 | 0 | -23 | 6 | nt | nt | nt
O=S(=O)(NCC1CCCO1)c1ccc(-c2ccc(S(=O)(=O)NCC3CCCO3)cc2)cc1 (stereo not drawn) | 46 | 19 | 22 | 33 | 74* | 67* | 31* | 35*
C#CC[N+](C)(C)CCCCCCCC | 2 | 8 | 15 | 11 | 21 | nt | nt | nt
Cc1c(CC(=O)NCCCCCC(=O)O)c(=O)oc2cc3c(cc12)CCC(C)(C)O3 | 0 | -2 | 8 | 0 | -42 | nt | nt | nt
COc1ccc(CC(=O)Nc2cccc(-c3nnc(-c4ccc(C)cc4)o3)c2)cc1OC | 8 | -7 | -11 | 0 | 2 | nt | nt | nt
Cc1ccc(-c2c[n+](Cc3cccc(Cl)c3)c3n2CCC3)cc1 | 24 | 16 | 11 | 34 | 79* | 82* | 36* | 19
Cc1c(Cl)cccc1NC(=O)NN1CCN(C)CC1 | 2 | 11 | -14 | 11 | 95* | 10 | 24 | -7
Cc1ccc(C[n+]2cccc(-c3ccccc3)c2)c(C)c1 | 28 | 11 | 3 | 29 | 84* | 84* | 21 | 56*
CC(=O)N1CC=CC1(CC(C)C)C(=O)NCCc1c[nH]c2ccccc12 (stereo not drawn) | 13 | -4 | -9 | -25 | 95* | 26 | -4 | -22
COc1ccc(-c2cn(-c3ccc(Cl)cc3)c3[n+]2CCCCC3)cc1 | -6 | -6 | -10 | 20 | 80* | 78* | 31* | 20
Cc1[nH]c2ccccc2c1SCc1nnc(SCc2ccc(Cl)cc2)n1C | -1 | 7 | 22 | 31 | 51 | 24 | 4 | 43*
Cc1cc(-c2ccccc2)n2ncc(-c3ccccc3)c2n1 | -45 | -35 | 3 | 8 | -36 | nt | nt | nt
